According to PubChem BioAssay (NCI):
About 79,000 compounds went through this panel and 15% of them were active in at least one assay; those are over-represented in the sample as a whole. Calls of active or inactive are those of the source. Cut-off read from the data, not from the text of the source: active = growth inhibition above about 70%; inactive = the rest.

Columns and labels:
[1] = NCI Yeast Anticancer Drug Screen. Data for the mlh1 strain (AID 171);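 note: 0% = growth of vehicle-treated control cultures of the same strain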; conditions: S. cerevisiae mlh1 strain growth inhibition, active compounds read high
Outline: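 Measured: yeast growth. Reference: vehicle-treated controls. Organism: strain with a defined alteration affecting DNA damage repair or cell cycle control, treated with compound.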

[2] = NCI Yeast Anticancer Drug Screen. Data for the sgs1 strain (AID 173);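 note: 0% = growth of vehicle-only control cultures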; conditions: S. cerevisiae sgs1 mutant, active compounds read high
Outline: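 Each compound was added to cultures of the altered yeast strain. Growth was recorded, and inhibition was derived by comparison with vehicle controls.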

[3] = NCI Yeast Anticancer Drug Screen. Data for the mlh1 rad18 strain (AID 175); conditions: S. cerevisiae mlh1 rad18 strain growth inhibition, active compounds read high
Outline: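 Genetically defined yeast (DNA repair-deficient) exposed to compounds; growth inhibition determined relative to vehicle.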

[4] = NCI Yeast Anticancer Drug Screen. Data for the rad18 strain (AID 177); conditions: S. cerevisiae rad18 mutant growth inhibition, active compounds read high
Outline: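 Vehicle-treated cultures served as the baseline for scoring compound-induced growth inhibition in DNA-repair-mutant yeast.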

[5] = NCI Yeast Anticancer Drug Screen. Data for the rad52 strain (AID 147);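 note: 0% = growth of vehicle-treated control cultures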; conditions: S. cerevisiae rad52 mutant growth inhibition, active compounds read high
Outline: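 The repair-mutant yeast strain was incubated with compounds, then growth was read and inhibition derived relative to vehicle.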

[6] = NCI Yeast Anticancer Drug Screen. Data for the wt1 strain (AID 149);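 note: 0% = growth of vehicle-treated wt1 cultures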; conditions: S. cerevisiae wt1 strain (SPY 50644) growth inhibition, active compounds read high
Outline: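 Growth inhibition read against vehicle controls after compound exposure of the wt1 yeast strain.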

[7] = NCI Yeast Anticancer Drug Screen. Data for the rad50EPP+ strain (AID 151);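 note: 0% = growth of vehicle-treated control cultures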; conditions: S. cerevisiae rad50 mutant strain, active compounds read high
Outline: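 Vehicle-normalised growth inhibition; rad50EPP+ yeast strain, altered in DNA damage repair, compound-treated.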

[8] = NCI Yeast Anticancer Drug Screen. Data for the mgt1 strain (AID 153); conditions: S. cerevisiae mgt1 mutant growth inhibition, active compounds read high
Outline: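 Vehicle-normalized growth inhibition is determined in mgt1 yeast, a strain selected for a defined alteration in DNA repair or cell cycle control.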

[9] = NCI Yeast Anticancer Drug Screen. Data for the rad50 strain (AID 155);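 note: 0% = growth of vehicle-only cultures of the same strain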; conditions: S. cerevisiae rad50 strain growth inhibition, active compounds read high
Outline: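 Readout: growth inhibition relative to vehicle-treated cultures. Compound exposure was carried out in a genetically defined yeast strain deficient in DNA damage repair.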

[10] = NCI Yeast Anticancer Drug Screen. Data for the mec2-1 strain (AID 157); conditions: S. cerevisiae mec2-1 strain, active compounds read high
Outline: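 Mutant yeast (mec2-1) grown with compound; growth inhibition relative to vehicle control reported.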

[11] = NCI Yeast Anticancer Drug Screen. Data for the sgs1 mgt1 strain (AID 161);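 note: 0% = growth of cultures given vehicle only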; conditions: S. cerevisiae sgs1 mgt1 strain, active compounds read high
Outline: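 Compounds are added to genetically altered yeast, and growth is compared with cultures given vehicle alone to give percent inhibition.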

[12] = NCI Yeast Anticancer Drug Screen. Data for the CLN2oe strain (AID 163);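 note: 0% = growth of vehicle-only control cultures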; conditions: S. cerevisiae CLN2oe strain, active compounds read high
Outline: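 Compounds are applied to yeast harbouring a defined cell-cycle control change; reduced growth compared with vehicle-treated controls gives the value.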

[13] = NCI Yeast Anticancer Drug Screen. Data for the cln2 rad14 strain (AID 165);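 note: 0% = growth equal to vehicle treated cultures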; conditions: S. cerevisiae cln2 rad14 strain, active compounds read high
Outline: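 Readout is yeast growth inhibition versus vehicle-treated controls, using a strain with cln2 and rad14 alterations exposed to compound.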

[14] = NCI Yeast Anticancer Drug Screen. Data for the bub3 strain (AID 167); conditions: S. cerevisiae bub3 mutant strain, active compounds read high
Outline: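 Readout: yeast growth inhibition, expressed relative to vehicle-only wells. The test organism is a mutant strain from a panel with lesions in DNA repair or checkpoint genes.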

[15] = NCI Yeast Anticancer Drug Screen. Data for the wt2 strain (AID 169);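 note: 0% = growth of vehicle-treated yeast cultures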; conditions: S. cerevisiae wt2 strain growth inhibition, active compounds read high
Outline: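 Against vehicle-treated controls, the growth of yeast exposed to each compound was compared, and the inhibition was recorded.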

[16] = at 5.0 µM (retest, dose inferred, filed as 0.5)
[17] = at 50.0 µM (retest, dose inferred, filed as 5.0)

Measured: growth inhibition

O=C1CSC(/C=C/c2ccccc2)N1c1ccc(-c2ccc(-n3c(-c4ccccc4)nc4ccccc4c3=O)cc2)cc1 (stereo unspecified)
active: [1]; at 100.0 µM 77% | [3]; [17] 91% | [3]; at 50.0 µM 84.3%
inactive: [1]; at 1.2 µM -2% | [1]; at 3.7 µM -1% | [1]; at 11.0 µM -2% | [1]; at 33.0 µM 18% | [2]; at 1.2 µM -2% | [2]; at 3.7 µM -2% | [2]; at 11.0 µM 0% | [2]; at 33.0 µM 17% | [2]; at 100.0 µM 61% | [3]; [16] -6% | [4]; at 1.2 µM -3% | [4]; at 3.7 µM 1% | [4]; at 11.0 µM 5% | [4]; at 33.0 µM 13% | [4]; at 100.0 µM 46%

CC(=O)OCC(=O)C1(O)CCC2C3CCC4CCCCC4(C)C3CCC21C (stereo unspecified)
active: [5]; at 100.0 µM 83% | [6]; at 100.0 µM 77% | [8]; at 100.0 µM 88% | [9]; [17] 78% | [9]; at 50.0 µM 83.2% | [9]; at 100.0 µM 87% | [10]; [17] 84% | [10]; at 100.0 µM 81% | [11]; at 50.0 µM 70.5% | [12]; at 100.0 µM 82% | [13]; [17] 75% | [13]; at 50.0 µM 76% | [14]; [17] 74% | [14]; at 50.0 µM 76% | [14]; at 100.0 µM 82% | [15]; at 100.0 µM 74% | [1]; at 100.0 µM 79% | [2]; at 100.0 µM 79% | [3]; [17] 80% | [3]; at 50.0 µM 70.8% | [4]; at 100.0 µM 92%
inactive: [5]; at 1.2 µM -52% | [5]; at 3.7 µM -27% | [5]; at 11.0 µM 21% | [5]; at 33.0 µM 55% | [6]; at 1.2 µM -20% | [6]; at 3.7 µM -14% | [6]; at 11.0 µM 7% | [6]; at 33.0 µM 50% | [7]; at 1.2 µM -9% | [7]; at 3.7 µM -16% | [7]; at 11.0 µM -40% | [7]; at 33.0 µM -22% | [7]; at 100.0 µM -25% | [8]; at 1.2 µM 3% | [8]; at 3.7 µM 3% | [8]; at 11.0 µM 34% | [8]; at 33.0 µM 57% | [9]; at 1.2 µM 13% | [9]; at 3.7 µM -25% | [9]; [16] 59% | [9]; at 11.0 µM 13% | [9]; at 33.0 µM 53% | [10]; at 1.2 µM -3% | [10]; at 3.7 µM -10% | [10]; [16] 64% | [10]; at 11.0 µM 14% | [10]; at 33.0 µM 41% | [10]; at 50.0 µM 61.5% | [11]; [16] -11% | [11]; [17] 60% | [12]; at 1.2 µM 10% | [12]; at 3.7 µM 23% | [12]; at 11.0 µM 34% | [12]; at 33.0 µM 60% | [13]; [16] 35% | [14]; at 1.2 µM -24% | [14]; at 3.7 µM -13% | [14]; [16] 56% | [14]; at 11.0 µM 26% | [14]; at 33.0 µM 46% | [15]; at 1.2 µM -50% | [15]; at 3.7 µM -54% | [15]; at 11.0 µM -17% | [15]; at 33.0 µM 27% | [1]; at 1.2 µM -2% | [1]; at 3.7 µM -8% | [1]; at 11.0 µM 7% | [1]; at 33.0 µM 37% | [2]; at 1.2 µM -16% | [2]; at 3.7 µM -16% | [2]; at 11.0 µM 14% | [2]; at 33.0 µM 38% | [3]; [16] 47% | [4]; at 1.2 µM 10% | [4]; at 3.7 µM 24% | [4]; at 11.0 µM 32% | [4]; at 33.0 µM 67%
